The structures appear in SMILES notation. Inconclusive results are not listed. Values without a mark were called inactive. The call rests on the fitted dose curve.
On the % scale 0 is the no-effect control and ±100 the full control effect.

Chain of Acetylcholinesterase (Homo sapiens) (P22303 whole entry, looked up): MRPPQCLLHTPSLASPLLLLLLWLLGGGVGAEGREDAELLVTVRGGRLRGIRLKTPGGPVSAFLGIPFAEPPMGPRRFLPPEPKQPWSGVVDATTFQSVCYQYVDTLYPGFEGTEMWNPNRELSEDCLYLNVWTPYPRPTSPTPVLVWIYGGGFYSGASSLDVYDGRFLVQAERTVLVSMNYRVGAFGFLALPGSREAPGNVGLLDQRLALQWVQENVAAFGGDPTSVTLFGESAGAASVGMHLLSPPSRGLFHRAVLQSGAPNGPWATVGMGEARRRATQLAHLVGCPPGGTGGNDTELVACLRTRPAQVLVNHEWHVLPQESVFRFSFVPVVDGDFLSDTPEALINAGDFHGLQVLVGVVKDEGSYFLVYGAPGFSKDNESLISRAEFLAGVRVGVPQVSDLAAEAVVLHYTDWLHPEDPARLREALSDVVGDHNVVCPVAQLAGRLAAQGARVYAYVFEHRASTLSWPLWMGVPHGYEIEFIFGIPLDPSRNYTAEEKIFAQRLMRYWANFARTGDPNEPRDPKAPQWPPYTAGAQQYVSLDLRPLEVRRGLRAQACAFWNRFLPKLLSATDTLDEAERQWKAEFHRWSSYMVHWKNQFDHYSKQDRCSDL

In the test the target is Acetylcholinesterase (Homo sapiens) (UniProt P22303). Nature of the test: Acetylcholinesterase (AChE) small molecule antagonists: colormetric cell-based qHTS assay (AID 1347395). Further: nearly all actives have a fitted effect of over 30% in size. The following applies: SH-SY5Y cells AChE activity, colorimetric (Ellman); series mostly up to 115 µM; activity, negative = inhibition: at the top concentration. A digest of the protocol:
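AChE inhibition read colorimetrically via DTNB–thiocholine in SH-SY5Y cells. Compound 30 min, substrate 90 min, both 37 C.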
A general note: In qHTS, concentration-response curves come from the screen itself.
As for `CN1CCCC1`, the “activity, negative = inhibition” value was 0.283%.

For `CC(C)CCCO`, the “activity, negative = inhibition” value is 0.421%.

For `CN1CCC(=C2c3ccccc3Sc3ccccc32)CC1`, the “activity, negative = inhibition” value was -0.969% [at 52.9 µM].

For the molecule `CCCCOC(=O)/C=C\C(=O)OCCCC`, the “activity, negative = inhibition” value is 0%.

Regarding `OCC(CO)n1cnc(-c2ccc(F)cc2)c1-c1ccnc(Oc2ccccc2)n1`, the “activity, negative = inhibition” value is 4.09%.

For the molecule `Cc1ccccc1S`, the “activity, negative = inhibition” value is 3.75% [at 52.9 µM].

On to `CC[N+]1(CC)CCC(=C(c2ccccc2)c2ccccc2)C1C` (stereo unspecified), for which the “activity, negative = inhibition” value is -2.89% [at 52.9 µM].

`NC(=O)c1ccccc1`: the “activity, negative = inhibition” value was 3.83%.

Turning to `COc1ccc(/C=C/c2cc(OC)cc(=O)o2)cc1`, the “activity, negative = inhibition” value is 0.571% [at 52.9 µM].

`Cc1cc(C)c(O)c(C(C)(C)C)c1`: the “activity, negative = inhibition” value is 3.73%.

With `CC(C)=CCC/C(C)=C/COC=O`, the “activity, negative = inhibition” value is -3.03%.

In the case of `CCOc1ccccc1O`, the “activity, negative = inhibition” value is 5.08%.

Regarding `CCC1(C)NC(=O)NC1=O` (stereo unspecified), the “activity, negative = inhibition” value was -0.346%.

As to `CC[C@H]1O[C@]2(CC[C@@H]1C)C[C@@H]1C[C@@H](C/C=C(\C)C[C@@H](C)/C=C/C=C3\CO[C@@H]4[C@H](O)C(C)=C[C@@H](C(=O)O1)[C@]34O)O2`, the “activity, negative = inhibition” value is -0.662%.

`CC(C)(C)c1cc(CO)cc(C(C)(C)C)c1O`: the “activity, negative = inhibition” value was 2.91%.

With `COc1cccc(OC)c1`, the “activity, negative = inhibition” value is 4.42%.

Regarding `CCO[Si](OCC)(OCC)OCC`, the “activity, negative = inhibition” value is 1.13%.

Consider `OC1CCC(C2CCCCC2)CC1` (stereo unspecified), for which the “activity, negative = inhibition” value was 0.0882%.

As for `OC1CCCCC1c1ccccc1` (stereo unspecified), the “activity, negative = inhibition” value was -2.41%.

For the molecule `CCN(CC)CCOc1ccc(Cc2ccccc2)cc1`, the “activity, negative = inhibition” value was 0.881% [at 52.9 µM].

For the molecule `Nc1nc(N)nc(-c2cc(Cl)ccc2Cl)n1`, the “activity, negative = inhibition” value is 0.483% [at 52.9 µM].

The values are drawn from PubChem BioAssay (Tox21).
